The source of these data is PubChem BioAssay.

Test [1] is described as follows: optical density shifts of acrAB sulA E. coli – strain DRC41, OD650, 48 h, E. coli filamentation inducer project, primary screen (AID 1152).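 Also: E. coli MC1000 strain DRC41 lacking acrAB efflux pump and sulA.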 Conditions: higher = more signal, called active from +8 up or from −8 down.
Test [2] is described as follows: probe aLefty1 binding on compound microarray – biochemical, small-molecule microarray, 635/667 nm fluorescence, primary screen (AID 1153).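 Also: score merges spot fluorescence with signal-to-noise ratio from the scanned slide images.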 Conditions: higher = more signal.
Test [3] can be described thus: plasmodial surface anion channel blockers, osmotic lysis – cell-based, P. falciparum Indochina, OD700, 1 h, primary screen (AID 1154). Conditions: P. falciparum Indochina infected RBC osmotic lysis, higher = more signal, called active from +8 up or from −8 down.
Test [4] in a line: plasmodial surface anion channel blockers, osmotic lysis – cell-based, P. falciparum Indochina, OD700, 2 h, primary screen (AID 1155).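 Also: lysis reports solute entry through the parasite surface anion channel PSAC.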 Conditions: P. falciparum Indochina infected erythrocytes, higher = more signal, called active from +8 up or from −8 down.
The nature of test [5]: changes in parasitized red cell lysis, either direction – P. falciparum Indochina, OD700, 3 h, PSAC antagonist project, primary screen (AID 1156). Conditions: P. falciparum-infected erythrocytes, osmotic lysis, higher = more signal, called active from +8 up or from −8 down.
The nature of test [6]: plasmodial surface anion channel blockers, osmotic lysis – cell-based, P. falciparum Indochina, OD700, 18 h, primary screen (AID 1157). The following applies: P. falciparum Indochina infected erythrocytes, osmotic lysis OD700, 18 h; higher = more signal, called active from +8 up or from −8 down.
Test [7] in a line: S6 kinase pathway phospho-S6 level changes – cell-based, A549, cytoblot, luminescence, serum-stimulated, primary screen (AID 1158).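 Also: serum-stimulated A549 lung adenocarcinoma cells; signal is phosphorylated S6 detected by cytoblot immunostaining with HRP secondary.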 The following applies: 5 h, higher = more signal.
Test [8] has as its target NADPH oxidase 2 (Homo sapiens) (UniProt P04839). Nature of the test: compounds shifting NOX2 Amplex Red fluorescence – cell-based, HEK293-NOX2, PMA-stimulated, NOX inhibitor project, primary screen (AID 1159). Also: test concentration not given here. Conditions: 45 min, higher = more signal, called active from +8 up or from −8 down.
The target in test [9] is NADPH oxidase 4 (Homo sapiens) (UniProt Q9NPH5). Description: compounds shifting NOX4 Amplex Red fluorescence – cell-based, HEK293-NOX4, tetracycline-induced, NOX inhibitor project, primary screen (AID 1160). Conditions: HEK293-NOX4, Amplex Red H2O2 fluorescence, 45 min; higher = more signal, called active from +8 up or from −8 down.
Test [10] has as its target NADPH oxidase 5 (Homo sapiens) (UniProt Q96PH1). Nature of the test: compounds shifting NOX5 Amplex Red fluorescence – cell-based, HEK293-NOX5, NOX inhibitor project, primary screen (AID 1161). The following applies: HEK293-NOX5, ionomycin, 45 min, higher = more signal.
Test [11] is described as follows: compound effects on lung adenocarcinoma cell viability – A549, calcein-AM fluorescence, 48 h, basal, profiling panel (AID 1162). Also: test concentration not given here. The following applies: higher = more signal.
The nature of test [12]: compound effects on differentiated 3T3-L1 adipocyte viability – cell-based, 3T3-L1 adipocytes, calcein-AM fluorescence, 48 h, basal, profiling panel (AID 1163). Also: test concentration not given here. Conditions: 3T3-L1 adipocytes viability, higher = more signal.
The nature of test [13]: compound effects on hepatocellular carcinoma cell viability – HepG2, calcein-AM fluorescence, 48 h, basal, profiling panel (AID 1164). Also: test concentration not given here. The following applies: higher = more signal.
Test [14] is described as follows: compound effects on multiple myeloma cell viability – MM1S, calcein-AM fluorescence, 48 h, basal, profiling panel (AID 1165). Also: test concentration not given here. Conditions: higher = more signal.
Test [15] in a line: calcein-AM signal in unstimulated myeloma cells – cell-based, calcein-AM fluorescence, 48 h, PK04 Diversity Set, profiling panel (AID 1166).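 Also: cells grown under basal conditions without added stimulus; test concentration not given here.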 The following applies: RPMI8226 myeloma viability, higher = more signal.
Test [16] in a line: JC-1 mitochondrial signal, unstimulated HepG2 cells – cell-based, JC-1 fluorescence, 24 h, 100 nL compound, profiling panel (AID 1167). Also: test concentration not given here. The following applies: HepG2 mitochondrial potential, higher = more signal.
Test [17] can be described thus: JC-1 mitochondrial signal, unstimulated adipocytes – cell-based, JC-1 fluorescence, 3T3-L1 adipocytes, 24 h, 100 nL compound, profiling panel (AID 1168). Also: test concentration not given here. Conditions: JC-1 mitochondrial fluorescence, higher = more signal, called active from +8 up or from −8 down.
A short description of test [18]: JC-1 mitochondrial signal, unstimulated myeloma cells – cell-based, JC-1 fluorescence, RPMI8226, 24 h, 100 nL compound, profiling panel (AID 1169). Also: test concentration not given here. Conditions: JC-1 mitochondrial potential fluorescence, higher = more signal.
Test [19] is described as follows: JC-1 mitochondrial signal, unstimulated MM1S myeloma – cell-based, JC-1 fluorescence, 24 h, 100 nL compound, profiling panel (AID 1170). Also: test concentration not given here. The following applies: MM1S mitochondrial potential, higher = more signal.
The nature of test [20]: resazurin metabolic signal in A549 cells – cell-based, resazurin fluorescence, 24 h, PK04 Diversity Set, profiling panel (AID 1171). Also: test concentration not given here. Conditions: A549 viability, higher = more signal, called active from +8 up or from −8 down.

Structures are written as SMILES. Activity calls are given as the source filed them.

Chain of NADPH oxidase 4 (Homo sapiens) (Q9NPH5 whole entry, looked up): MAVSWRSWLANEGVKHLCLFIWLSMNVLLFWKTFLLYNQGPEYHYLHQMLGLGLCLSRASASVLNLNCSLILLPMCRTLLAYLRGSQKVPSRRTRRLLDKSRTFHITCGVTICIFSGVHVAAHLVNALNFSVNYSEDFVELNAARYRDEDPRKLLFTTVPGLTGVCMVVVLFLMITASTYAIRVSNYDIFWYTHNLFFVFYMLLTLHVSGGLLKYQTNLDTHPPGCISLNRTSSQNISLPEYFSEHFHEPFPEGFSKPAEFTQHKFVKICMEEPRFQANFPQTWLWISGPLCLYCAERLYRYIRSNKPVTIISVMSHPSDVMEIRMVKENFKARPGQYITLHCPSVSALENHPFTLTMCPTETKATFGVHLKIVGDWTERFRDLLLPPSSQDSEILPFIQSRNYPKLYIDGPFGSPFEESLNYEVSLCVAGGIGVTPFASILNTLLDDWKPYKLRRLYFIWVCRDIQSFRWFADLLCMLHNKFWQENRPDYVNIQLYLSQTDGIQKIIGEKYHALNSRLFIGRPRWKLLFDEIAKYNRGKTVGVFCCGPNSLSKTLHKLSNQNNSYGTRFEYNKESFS
Chain of NADPH oxidase 5 (Homo sapiens) (Q96PH1 whole entry, looked up): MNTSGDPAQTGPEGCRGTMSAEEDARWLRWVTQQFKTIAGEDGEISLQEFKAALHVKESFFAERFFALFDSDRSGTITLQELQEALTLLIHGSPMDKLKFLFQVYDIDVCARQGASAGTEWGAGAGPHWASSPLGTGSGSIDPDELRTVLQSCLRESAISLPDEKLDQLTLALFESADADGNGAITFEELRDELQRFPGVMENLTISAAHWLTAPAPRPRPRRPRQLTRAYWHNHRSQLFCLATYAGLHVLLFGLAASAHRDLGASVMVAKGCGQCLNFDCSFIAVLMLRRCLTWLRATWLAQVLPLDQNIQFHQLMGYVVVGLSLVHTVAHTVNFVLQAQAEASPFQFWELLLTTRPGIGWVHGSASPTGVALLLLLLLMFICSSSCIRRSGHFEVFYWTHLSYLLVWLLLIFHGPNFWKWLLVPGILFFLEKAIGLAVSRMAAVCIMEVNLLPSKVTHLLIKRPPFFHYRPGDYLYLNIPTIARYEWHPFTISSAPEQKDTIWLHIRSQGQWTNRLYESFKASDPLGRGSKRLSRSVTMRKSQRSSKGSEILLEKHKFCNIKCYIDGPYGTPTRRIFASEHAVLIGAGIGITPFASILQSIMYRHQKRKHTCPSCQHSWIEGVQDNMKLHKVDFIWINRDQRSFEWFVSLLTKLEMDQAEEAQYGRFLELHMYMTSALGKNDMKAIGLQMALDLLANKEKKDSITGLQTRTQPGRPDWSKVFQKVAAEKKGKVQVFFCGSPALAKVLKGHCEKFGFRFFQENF
Chain of NADPH oxidase 2 (Homo sapiens) (P04839 whole entry, looked up): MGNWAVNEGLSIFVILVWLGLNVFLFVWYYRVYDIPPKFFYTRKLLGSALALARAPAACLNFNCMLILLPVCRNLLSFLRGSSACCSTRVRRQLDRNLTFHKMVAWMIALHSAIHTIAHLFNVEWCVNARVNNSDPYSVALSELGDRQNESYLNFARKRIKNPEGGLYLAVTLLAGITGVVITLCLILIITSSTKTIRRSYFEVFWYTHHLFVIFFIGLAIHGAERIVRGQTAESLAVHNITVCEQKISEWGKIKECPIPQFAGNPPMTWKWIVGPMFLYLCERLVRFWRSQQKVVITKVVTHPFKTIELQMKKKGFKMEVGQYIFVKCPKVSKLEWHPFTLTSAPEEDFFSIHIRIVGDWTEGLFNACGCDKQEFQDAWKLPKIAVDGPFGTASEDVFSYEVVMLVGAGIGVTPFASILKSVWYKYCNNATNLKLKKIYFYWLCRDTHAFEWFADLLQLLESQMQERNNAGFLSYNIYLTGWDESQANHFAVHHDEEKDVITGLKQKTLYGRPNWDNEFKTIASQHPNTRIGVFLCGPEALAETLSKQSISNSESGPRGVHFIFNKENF

As for `COc1ccc(O[C@H]2C=C[C@@H](c3ccccc3)O[C@@H]2CON=C(C)CCN2CCc3nc(-c4ccccc4)c(-c4ccccc4)cc3C2)cc1`, the z-score in [1] was -1.59 (inactive); in test [3], 2.48 (inactive); in test [4] it was 1.25 (inactive); in test [5], 0.855 (inactive); in test [6] it was 0.71 (inactive); in [7], -0.0313. In addition, the z-score in test [8] is 0.168 (inactive); in test [9], 0.00405 (inactive); in test [10] it was -0.434; in [11], 0.437; in [12], 0.133; in test [13], 0.59. In addition, the z-score in test [14] was -1.65; in test [15], -0.439; in test [16], 4.95; in test [17] it was -1.39 (inactive); in [18], 0.965; in [19] it was -0.214. In addition, the z-score in [20] was 0.621 (inactive). In test [2], this molecule yielded a composite z-score of -0.101.

For `Cc1ccc(S(=O)(=O)N[C@H]2COC(=O)CC=C[C@H](C)[C@@H](NS(=O)(=O)c3ccc(C)cc3)COC(=O)CC=C[C@@H]2C)cc1`, the z-score is 0.373 (inactive) in test [1]; 0.334 (inactive) in test [3]; 0.283 (inactive) in test [4]; 0.654 (inactive) in [5]; 0.441 (inactive) in test [6]; -1.01 in test [7]. The z-score in test [8] is 0.152 (inactive); in [9], -1.92 (inactive); in [10] it was -1.01; in [11], -0.315; in test [12], 0.352; in test [13] it was -0.521. For the same molecule, the z-score in test [14] was 0.248; in test [15], -0.11; in [16], 0.477; in test [17] it was -0.0603 (inactive); in [18], 0.822; in [19], 0.507. In addition, the z-score in test [20] was 0.694 (inactive). In test [2], this molecule had a composite z-score of -0.147.

Regarding `C#CCCCON=C1C[C@@H](O)[C@@H](O)[C@@H]2[C@@H]3C(=O)N(Cc4ccccc4)C(=O)[C@@H]3CC[C@@H]12`, the z-score in test [1] was 0.292 (inactive); in test [3], 0.564 (inactive); in test [4], 0.579 (inactive); in test [5] it was -0.292 (inactive); in test [6], 0.06 (inactive); in [7], -0.507. Also, the z-score in test [8] is -0.727 (inactive); in test [9], 0.47 (inactive); in [10] it was 0.551; in test [11], 0.307; in [12] it was -0.198; in [13], -0.732. The z-score was -0.488 in [14]; 0.199 in [15]; 0.793 in test [16]; 0.89 (inactive) in [17]; -0.323 in test [18]; -0.467 in test [19]. Moreover, the z-score in test [20] was 0.37 (inactive). The composite z-score in [2] was -0.0479.

Consider `CCOC(=O)CCN1C(=O)[C@H]2[C@H]3[C@H](O)[C@H](O)CC(=NNC(=O)OCc4ccccc4)[C@@H]3CC[C@H]2C1=O`, for which the z-score in test [1] is 0.809 (inactive); in test [3] it was 0.0026 (inactive); in test [4] it was -0.37 (inactive); in test [5] it was -0.371 (inactive); in test [6], -0.0393 (inactive); in test [7], 0.33. The z-score in test [8] is -4.57 (inactive); in [9], 0.0939 (inactive); in test [10] it was 0.181; in test [11], -0.0996; in [12], 0.902; in [13], 0.554. Besides, the z-score in [14] is 0.457; in [15], -0.359; in test [16] it was -0.398; in [17], -0.773 (inactive); in test [18], 0.279; in test [19] it was -0.614. The z-score in test [20] is -0.744 (inactive). Also, the composite z-score in test [2] was -0.147.

For `CO[C@H]1COC(=O)CC=C[C@@H](C)[C@H](OC)COC(=O)[C@@H]2CCCN2C(=O)CC=C[C@@H]1C`, the z-score was 0.544 (inactive) in test [1]; -0.0903 (inactive) in [3]; -0.289 (inactive) in test [4]; -0.32 (inactive) in test [5]; -0.0159 (inactive) in test [6]; 1.14 in test [7]. Further, the z-score is 0.833 (inactive) in test [8]; 0.196 (inactive) in test [9]; 0.0432 in [10]; 0.976 in test [11]; 0.308 in test [12]; -0.259 in test [13]. Also, the z-score in test [14] is 0.491; in test [15], -0.394; in [16] it was 0.0843; in test [17], -0.0391 (inactive); in test [18], -0.83; in test [19], 1.22. In test [20], the z-score was 0.572 (inactive). The molecule also yielded a composite z-score in [2] of 0.114.

With `COC(=O)[C@@H]1CC[C@H](C)[C@@H](c2ccc(C)cc2)N1C(=O)c1ccc(C=NO[C@@H]2O[C@H](COC(C)=O)[C@@H](OC(C)=O)[C@H](OC(C)=O)[C@H]2OC(C)=O)cc1`, the z-score is -0.492 (inactive) in test [1]; -0.013 (inactive) in test [3]; -0.647 (inactive) in test [4]; 0.819 (inactive) in test [5]; -1.79 (inactive) in [6]; 1.02 in test [7]. For the same molecule, the z-score in test [8] is -0.454 (inactive); in [9] it was -0.674 (inactive); in [10] it was -2.1; in [11], -1.3; in test [12] it was 0.216; in test [13], -0.373. In addition, the z-score was -0.82 in test [14]; -1.17 in test [15]; 2.74 in [16]; 0.28 (inactive) in [17]; -0.139 in test [18]; 0.155 in [19]. Further, the z-score in test [20] was 0.855 (inactive). The same molecule had a composite z-score in [2] of 0.0391.

For the molecule `O=c1n(Cc2cc3c(cc2Cl)OCO3)c(=O)n2n1CC[C@@H]1C(=NOCc3ccccc3)[C@H]3O[C@H]3[C@@H](O)[C@@H]12`, the z-score in [1] was 0.112 (inactive); in test [3], 0.99 (inactive); in test [4], -1.13 (inactive); in [5], 0.434 (inactive); in [6], -2.49 (inactive); in [7], 1.63. Also, the z-score in test [8] was -0.641 (inactive); in test [9] it was 0.153 (inactive); in [10] it was 0.615; in [11] it was 0.7; in [12], -0.362; in [13] it was 0.941. Besides, the z-score in [14] was -0.64; in [15] it was 0.341; in test [16], 1.1; in test [17] it was 0.218 (inactive); in test [18] it was 0.185; in test [19] it was 0.178. Besides, the z-score in test [20] is -1.11 (inactive). The molecule also yielded a composite z-score in test [2] of -0.055.

In the case of `COC(=O)NCC=Cc1nc(CCCO)co1`, the z-score was -0.0186 (inactive) in test [1]; 0.0325 (inactive) in test [3]; 0.496 (inactive) in [4]; -0.304 (inactive) in [5]; -0.145 (inactive) in [6]; -0.726 in test [7]. For the same molecule, the z-score was -0.745 (inactive) in test [8]; 0.996 (inactive) in [9]; 0.449 in test [10]; 0.206 in [11]; -0.683 in test [12]; 0.392 in [13]. The z-score was 0.225 in [14]; 0.0204 in test [15]; -0.64 in test [16]; 0.331 (inactive) in test [17]; -0.0369 in [18]; -0.606 in test [19]. For the same molecule, the z-score in test [20] is -0.238 (inactive). Besides, the composite z-score in [2] is -0.164.

Consider `CO[C@H]1COC(=O)[C@H](C)NC(=O)CC=C[C@@H](C)[C@H](OC)COC(=O)[C@@H](OCc2ccccc2)C=C[C@@H]1C`, for which the z-score in test [1] is 0.31 (inactive); in test [3], -0.352 (inactive); in test [4] it was 0.101 (inactive); in test [5], 0.912 (inactive); in test [6], 0.378 (inactive); in test [7], -0.191. Further, the z-score in [8] was 1.18 (inactive); in test [9] it was 0.332 (inactive); in test [10], -0.017; in test [11], 0.0192; in test [12] it was 0.0912; in test [13] it was 0.645. Further, the z-score is -0.144 in test [14]; -0.646 in test [15]; 0.00399 in test [16]; -0.29 (inactive) in [17]; -0.0466 in test [18]; 0.474 in test [19]. For the same molecule, the z-score in test [20] is 0.703 (inactive). In test [2], this molecule showed a composite z-score of -0.0544.
